Calls of active or inactive are those of the source. The calls were made as follows: active = hit-call score of the fitted dose curve at least 0.9, where 1 is the maximum; inactive = score below 0.9.
How the values were obtained:
Details in all cases: mRNA level, 48 h; actives raise or lower the signal
CYP4A11 (gene 1579) = experiment: LTEA_HepaRG_CYP4A11: Life Technologies and Expression Analysis (LTEA) Assay for CYP4A11 using HepaRG (AID 2283486)
Summary of the method: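 HepaRG, 48 h chem exposure, 8 conc (100 uM top, half-log), 0.5% DMSO vehicle; qRT-PCR readout, housekeeping-gene normalized; bidirectional curve fit vs DMSO baseline.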

[1] = read-out: Cytochrome P450 3A4 (Homo sapiens) (UniProt P08684); experiment: LTEA_HepaRG_CYP3A4: Life Technologies and Expression Analysis (LTEA) Assay for CYP3A4 using HepaRG (AID 2283487)
Summary of the method: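 Differentiated HepaRG cells in serum-free induction medium exposed in duplicate for 48 h to 8 half-log concentrations up to 100 uM in 0.5% DMSO. CYP3A4 mRNA measured by qRT-PCR normalized to ACTB, GAPDH and POLR2A; bidirectional fit versus DMSO.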

[2] = read-out: DNA damage-inducible transcript 3 (DDIT3), DDIT3 (gene 1649); experiment: LTEA_HepaRG_DDIT3: Life Technologies and Expression Analysis (LTEA) Assay for DNA damage-inducible transcript 3 (DDIT3) using HepaRG (AID 2283488)
Summary of the method: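 Differentiated human HepaRG cells in serum-free induction medium were exposed in duplicate for 48 h to 8 concentrations (top 100 uM, half-log steps, 0.5% DMSO). DDIT3 mRNA measured by TaqMan qRT-PCR, normalized to ACTB/GAPDH/POLR2A; bidirectional fit versus DMSO.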

[3] = read-out: Pro-epidermal growth factor (Homo sapiens) (UniProt P01133); experiment: LTEA_HepaRG_EGF: Life Technologies and Expression Analysis (LTEA) Assay for Epidermal growth factor (EGF) using HepaRG (AID 2283489)
Summary of the method: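 HepaRG, 48 h dosing, 100 uM top, half-log x8, 0.5% DMSO. Readout: TaqMan qRT-PCR (Fluidigm array), housekeeping-normalized. Gain or loss of signal fit vs DMSO.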

[4] = read-out: Early growth response protein 1 (EGR1) transcription factor, EGR1 (gene 1958); experiment: LTEA_HepaRG_EGR1: Life Technologies and Expression Analysis (LTEA) Assay for Early growth response protein 1 (EGR1) transcription factor using HepaRG (AID 2283490)
Summary of the method: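 Differentiated HepaRG cells in serum-free induction medium exposed 48 hours, duplicate, to 8 half-log concentrations up to 100 uM in 0.5% DMSO. EGR1 mRNA measured by TaqMan qRT-PCR, normalized to ACTB, GAPDH, POLR2A; bidirectional fit versus DMSO.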

[5] = read-out: Ezrin (EZR), EZR (gene 7430); experiment: LTEA_HepaRG_EZR: Life Technologies and Expression Analysis (LTEA) Assay for Ezrin (EZR) using HepaRG (AID 2283491)
Summary of the method: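 Differentiated human HepaRG cells, 48 h after plating, were exposed in serum-free induction medium for 48 hours to eight half-log concentrations up to 100 uM in 0.5% DMSO. EZR mRNA was measured by TaqMan qRT-PCR, normalized to ACTB, GAPDH and POLR2A, and fitted bidirectionally against DMSO.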

[6] = read-out: Cytochrome P450 3A7 (Homo sapiens) (UniProt P24462); experiment: LTEA_HepaRG_CYP3A7: Life Technologies and Expression Analysis (LTEA) Assay for CYP3A7 using HepaRG (AID 2283492)
Summary of the method: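 Human HepaRG liver cells, 48 h post-plating, switched to serum-free induction medium and exposed in duplicate for 48 h. Dosing: 100 uM top, half-log dilutions, 8 points, 0.5% DMSO vehicle. Read-out: CYP3A7 mRNA, gain or loss fitted against DMSO baseline.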

CYP3A5 (gene 1577) = experiment: LTEA_HepaRG_CYP3A5: Life Technologies and Expression Analysis (LTEA) Assay for CYP3A5 using HepaRG (AID 2283493)
Summary of the method: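 Differentiated HepaRG cells in serum-free induction medium were dosed 48 h with test chemicals (8-point half-log series, top 100 uM, 0.5% DMSO, duplicate). CYP3A5 mRNA measured by qRT-PCR, normalized to ACTB, GAPDH, POLR2A; bidirectional fit versus DMSO.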

[7] = read-out: Fatty Acid-Binding Protein 1 (FABP1), FABP1 (gene 2168); experiment: LTEA_HepaRG_FABP1: Life Technologies and Expression Analysis (LTEA) Assay for Fatty Acid-Binding Protein 1 (FABP1) using HepaRG (AID 2283494)
Summary of the method: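 Differentiated human HepaRG cells exposed 48 h in serum-free induction medium to eight half-log concentrations up to 100 uM (0.5% DMSO), duplicate. FABP1 mRNA by qRT-PCR, normalised to ACTB, GAPDH, POLR2A; bidirectional fitting against DMSO.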

[8] = read-out: Cytochrome P450 4A22 (Homo sapiens) (UniProt Q5TCH4); experiment: LTEA_HepaRG_CYP4A22: Life Technologies and Expression Analysis (LTEA) Assay for Cytochrome P450 4A22 (CYP4A22) using HepaRG (AID 2283495)
Summary of the method: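 Readout is CYP4A22 transcript induction or loss, quantified by qRT-PCR and normalized to ACTB, GAPDH and POLR2A. Human HepaRG cells receive test chemicals for 48 h at eight half-log concentrations from 100 uM in 0.5% DMSO.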

[9] = read-out: Cytochrome P450 7A1 (Homo sapiens) (UniProt P22680); experiment: LTEA_HepaRG_CYP7A1: Life Technologies and Expression Analysis (LTEA) Assay for Cytochrome P450 7A1 (CYP7A1) using HepaRG (AID 2283496)
Summary of the method: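 Gene expression endpoint in human HepaRG liver cells treated for 48 h with test chemicals (up to 100 uM, 0.5% DMSO). Values come from bidirectional concentration-response fitting versus DMSO.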

[10] = read-out: Glutathione S-Transferase (GSTA2), GSTA2 (gene 2939); experiment: LTEA_HepaRG_GSTA2: Life Technologies and Expression Analysis (LTEA) Assay for Glutathione S-Transferase (GSTA2) using HepaRG (AID 2283497)
Summary of the method: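 Differentiated human HepaRG cells were exposed in duplicate for 48 h in serum-free induction medium, 8 points from 100 uM top in half-log steps, 0.5% DMSO. GSTA2 mRNA was measured by TaqMan qRT-PCR, normalized to ACTB, GAPDH and POLR2A; bidirectional fit versus DMSO.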

[11] = read-out: Glutamate-cysteine ligase catalytic (GCLC), GCLC (gene 2729); experiment: LTEA_HepaRG_GCLC: Life Technologies and Expression Analysis (LTEA) Assay for Glutamate-cysteine ligase catalytic (GCLC) using HepaRG (AID 2283498)
Summary of the method: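 Differentiated HepaRG cells exposed 48 h in serum-free induction medium, eight-point half-log series topping at 100 uM in 0.5% DMSO, duplicates. GCLC mRNA by qRT-PCR normalized to ACTB, GAPDH and POLR2A, fitted bidirectionally versus DMSO.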

[12] = read-out: growth arrest and DNA damage 45 (GADD45G), GADD45G (gene 10912); experiment: LTEA_HepaRG_GADD45G: Life Technologies and Expression Analysis (LTEA) Assay for growth arrest and DNA damage 45 (GADD45G) using HepaRG (AID 2283499)
Summary of the method: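 Gain or loss of GADD45G mRNA, quantified by TaqMan qRT-PCR against three housekeeping genes, is fitted in both directions relative to 0.5% DMSO. Human HepaRG cultures receive test chemical for 48 h at up to 100 uM.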

[13] = read-out: Glutamate-cysteine ligase regulatory (GCLM), GCLM (gene 2730); experiment: LTEA_HepaRG_GCLM: Life Technologies and Expression Analysis (LTEA) Assay for Glutamate-cysteine ligase regulatory (GCLM) using HepaRG (AID 2283500)
Summary of the method: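 Differentiated human HepaRG cells exposed 48 h in serum-free induction medium to 8-point half-log concentrations (top 100 uM, 0.5% DMSO), in duplicate. GCLM mRNA quantified by qRT-PCR, normalized to ACTB, GAPDH, POLR2A; bidirectional fitting versus DMSO.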

[14] = read-out: Glutathione S-transferase M3 (GSTM3), GSTM3 (gene 2947); experiment: LTEA_HepaRG_GSTM3: Life Technologies and Expression Analysis (LTEA) Assay for Glutathione S-transferase M3 (GSTM3) using HepaRG (AID 2283501)
Summary of the method: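 HepaRG, plated 48 h, then serum-free induction medium; test chemical 48 h, duplicate; 100 uM top, half-log x8, 0.5% DMSO. Read-out: GSTM3 mRNA (TaqMan qRT-PCR, Fluidigm array). Bidirectional fit vs DMSO.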

[15] = read-out: Heat shock 70 kDa protein 1 (HSPA1A), gene 3303; experiment: LTEA_HepaRG_HSPA1A: Life Technologies and Expression Analysis (LTEA) Assay for Heat shock 70 kDa protein 1 (HSPA1A) using HepaRG (AID 2283502)
Summary of the method: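 Differentiated human HepaRG cells in serum-free induction medium were exposed in duplicate for 48 h to eight concentrations (top 100 uM, half-log steps, 0.5% DMSO). HSPA1A mRNA was quantified by qRT-PCR, normalized to ACTB, GAPDH and POLR2A, and fitted bidirectionally against DMSO.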

[16] = read-out: Hypoxia-inducible factor 1-alpha (Homo sapiens) (UniProt Q16665); experiment: LTEA_HepaRG_HIF1A: Life Technologies and Expression Analysis (LTEA) Assay for Hypoxia-inducible factor 1 (HIF1A) Trancription factor using HepaRG (AID 2283503)
Summary of the method: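 HepaRG, 48 h exposure, 8-pt half-log series from 100 uM, 0.5% DMSO vehicle, duplicates. Readout: HIF1A transcript by qRT-PCR (Fluidigm array), housekeeping-normalised. Bidirectional curve fit vs DMSO baseline.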

[17] = read-out: 3-Hydroxy-3-Methylglutaryl-CoA Synthase 2 (HMGCS2), HMGCS2 (gene 3158); experiment: LTEA_HepaRG_HMGCS2: Life Technologies and Expression Analysis (LTEA) Assay for 3-Hydroxy-3-Methylglutaryl-CoA Synthase 2 (HMGCS2) using HepaRG (AID 2283504)
Summary of the method: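 HepaRG, plated 48 h then switched to serum-free induction media; cmpd 8-pt, max 100 uM, 1/2-log, 0.5% DMSO, n=2, 48 h. HMGCS2 mRNA by Fluidigm TaqMan qRT-PCR, ACTB/GAPDH/POLR2A norm; bidirectional fit vs DMSO.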

HGF (gene 3082) = experiment: LTEA_HepaRG_HGF: Life Technologies and Expression Analysis (LTEA) Assay for Hepatocyte Growth Facto (HGF) using HepaRG (AID 2283505)
Summary of the method: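 Read-out is HGF transcript level by qRT-PCR, normalized to three housekeeping genes, fitted bidirectionally against 0.5% DMSO vehicle. Human HepaRG cells received test chemicals for 48 h at up to 100 uM.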

Measured: AC50

Chain of Hypoxia-inducible factor 1-alpha (Homo sapiens) (Q16665 whole entry, looked up): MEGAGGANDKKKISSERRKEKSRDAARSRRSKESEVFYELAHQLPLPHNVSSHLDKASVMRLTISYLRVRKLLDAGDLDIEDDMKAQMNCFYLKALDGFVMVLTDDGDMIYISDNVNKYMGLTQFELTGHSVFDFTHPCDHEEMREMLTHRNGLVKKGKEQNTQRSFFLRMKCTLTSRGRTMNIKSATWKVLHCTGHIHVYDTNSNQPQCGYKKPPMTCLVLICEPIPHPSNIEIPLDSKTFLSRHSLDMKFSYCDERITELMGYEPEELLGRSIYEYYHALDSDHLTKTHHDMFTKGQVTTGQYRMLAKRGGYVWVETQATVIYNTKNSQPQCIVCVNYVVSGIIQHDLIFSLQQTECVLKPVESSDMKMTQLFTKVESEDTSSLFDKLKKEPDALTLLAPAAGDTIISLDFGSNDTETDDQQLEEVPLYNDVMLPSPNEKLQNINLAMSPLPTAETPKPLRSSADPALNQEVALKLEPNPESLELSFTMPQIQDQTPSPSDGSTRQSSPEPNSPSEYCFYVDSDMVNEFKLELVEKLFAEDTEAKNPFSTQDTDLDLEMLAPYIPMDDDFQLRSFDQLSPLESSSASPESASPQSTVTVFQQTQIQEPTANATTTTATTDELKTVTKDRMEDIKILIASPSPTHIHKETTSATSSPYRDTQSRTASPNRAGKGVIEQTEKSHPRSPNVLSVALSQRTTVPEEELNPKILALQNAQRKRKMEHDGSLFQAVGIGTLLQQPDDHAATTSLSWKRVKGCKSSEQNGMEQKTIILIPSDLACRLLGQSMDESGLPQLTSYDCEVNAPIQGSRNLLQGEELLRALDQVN
Chain of Cytochrome P450 3A4 (Homo sapiens) (P08684 whole entry, looked up): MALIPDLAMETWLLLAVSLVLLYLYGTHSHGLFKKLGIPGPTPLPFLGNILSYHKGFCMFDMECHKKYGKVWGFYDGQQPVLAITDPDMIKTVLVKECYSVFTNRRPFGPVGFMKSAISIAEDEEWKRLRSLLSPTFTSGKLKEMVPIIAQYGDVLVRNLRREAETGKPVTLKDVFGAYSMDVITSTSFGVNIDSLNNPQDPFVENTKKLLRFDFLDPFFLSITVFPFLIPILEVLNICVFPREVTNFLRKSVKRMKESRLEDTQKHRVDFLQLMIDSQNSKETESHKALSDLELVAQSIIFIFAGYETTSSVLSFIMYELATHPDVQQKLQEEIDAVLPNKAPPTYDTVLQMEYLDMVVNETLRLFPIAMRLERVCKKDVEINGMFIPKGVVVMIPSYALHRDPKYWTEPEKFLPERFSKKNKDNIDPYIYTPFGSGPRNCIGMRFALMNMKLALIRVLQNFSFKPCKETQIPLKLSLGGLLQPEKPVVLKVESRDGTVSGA
Chain of Cytochrome P450 3A7 (Homo sapiens) (P24462 whole entry, looked up): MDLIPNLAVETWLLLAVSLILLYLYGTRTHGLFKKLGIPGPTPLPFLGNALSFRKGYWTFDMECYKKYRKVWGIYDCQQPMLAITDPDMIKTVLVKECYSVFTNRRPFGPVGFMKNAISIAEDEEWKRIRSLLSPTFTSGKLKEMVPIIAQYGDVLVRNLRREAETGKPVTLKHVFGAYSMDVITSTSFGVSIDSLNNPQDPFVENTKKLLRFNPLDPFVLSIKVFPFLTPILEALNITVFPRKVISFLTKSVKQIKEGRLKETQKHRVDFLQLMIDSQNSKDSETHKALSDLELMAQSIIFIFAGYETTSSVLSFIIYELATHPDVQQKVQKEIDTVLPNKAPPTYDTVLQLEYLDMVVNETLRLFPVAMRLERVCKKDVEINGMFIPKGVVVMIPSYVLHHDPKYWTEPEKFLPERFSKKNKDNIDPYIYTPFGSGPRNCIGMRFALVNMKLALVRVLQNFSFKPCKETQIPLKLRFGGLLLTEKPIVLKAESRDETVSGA

CCOc1cccc(C2(N3CCN(c4ccccc4)CC3)CCC(C)CC2)c1 (stereo not given)
inactive: all assays above

CC(C)(C)OOC(C)(C)CCC(C)(C)OOC(C)(C)C
inactive: all assays above

c1ccc(NNc2ccccc2)cc1
inactive: all assays above

CCOC(=O)[C@]1(c2ccccc2)Oc2ccccc2[C@@H]1N
inactive: [4] | [5] | CYP3A5 (gene 1577) | [14] | [15] | HGF (gene 3082)
active: CYP4A11 (gene 1579) 79.7 µM | [1] 80 µM | [2] 76.8 µM | [3] 75.6 µM | [6] 85.4 µM | [7] 90.1 µM | [8] 71.6 µM | [9] 90.5 µM | [10] 76.1 µM | [11] 82.4 µM | [12] 87.9 µM | [13] 76.9 µM | [16] 82.2 µM | [17] 77.3 µM

N#CC(Br)Br
inactive: all assays above

CCC12COCN1COC2
inactive: all assays above

Reference: PubChem BioAssay (EPA / NIEHS)
